According to PubChem BioAssay AID488832 (National Center for Advancing Translational Sciences (NCATS), 2010):
Inconclusive results are not listed. Calls of active or inactive are those of the source. Calls come from the whole dose curve; as a rule, active = well fitted activation curve with a large enough effect; inconclusive = small, poorly fitted or top-dose-only effect; inactive = no such curve, though single readings can be large or run the other way.

Experiment: Confirmation Concentration-Response Assay for Enhancers of SMN2 Splice Variant Expression for Further Probe SAR
Details: HEK293 SMN2 exon7-luciferase splicing reporter, luminescence, 30-36 h; series mostly up to 46.1 µM; activity, positive = activation: at the top concentration
Text: NIH Chemical Genomics Center [NCGC] NIH Molecular Libraries Probe Production centers Network [MLPCN] MLPCN Grant: R03 MH084179-01 Assay Submitter (PI): Elliot Androphy NCGC Assay Overview: Spinal muscular atrophy (SMA) is caused by insufficient levels of the survival motor neuron protein SMN. The SMN locus on chromosome 5q13 contains two inverted copies of SMN called SMN1 and SMN2 which are 99% identical at the amino acid level. SMN1 is a fully functional protein and SMN2 skips exon 7 90% of the time. Skipping of exon 7 produces non-functional protein product. 10% of the SMN2 protein includes exon 7 and is fully functional. In the SMA disease state, mutations in the SMN1 locus are the cause of the disease state. Because only 10% of SMN2 is of the fully functional form, it is not sufficient to overcome the deficiency produced by the loss of the SMN1 product. A therapy that either increase the amount of SMN2 product made or to increase the inclusion of exon 7 has been proposed for the treatment of SMA. We have designed an assay to identify small molecules that can increase the amount of functional SMN2 product by appending a luciferase reporter gene after the native SMN2 gene, such that inclusion of exon 7 in the expressed product places the luciferase sequence in frame, thus generating functional luciferase enzyme.
NCGC Assay Protocol Summary: This screen utilizes a luciferase reporter gene assay, combining the promoter with the major portion of the native SMN2 cDNA (exons 1 -7, intron 8 , exon 8 fused to luciferase) stably expressed in HEK293 cells. Compounds that increase luciferase signal presumably enhance expression of the functional SMN2 splice variant. Passaging media contained DMEM w/ glutamax (+phenol red) 10% FCS, 1x pen/strep, 200 ug/ml hygro, 1x sodium pyruvate. Assay media contained DMEM w/ glutamax (-phenol red) 10% FCS, 1x pen strep, 1x pyruvate Sequence, Parameter, Value, Description (1) Cells, 5 uL, 2000 cells/well, 1536 TC treated White solid bottom plate (2) Time, 10-12 hours, 37C 5% CO2 (3) Compound, 23 nl, MLSMR Library (4) Control Compound, 23 nL, Sodium butyrate st 4.5mM (final) conc (5) Time, 30-36 hours, 37C 5% CO2 (6) Reagent, 3 ul, One Glo (TM) from Promega (7) Time, 5-15 minutes, Room temp (8) Detector, Viewlux: luminescent read, 60 second integration, high speed 2x binning Keywords: Spinal muscular atrophy, SMA, SMN2, high throughput screening, MLSMR, MLPCN, NIH Roadmap, qHTS and NCGC

For `N#Cc1cccc(-c2csc(N3CCC(C(N)=O)CC3)n2)c1`, which “activity, positive = activation” value is on record?
Its value is 10.7% (inactive).

With `O=C(Nc1ccccc1)C1CCN(c2nc(-c3ccc(Br)cc3)cs2)CC1` as the molecule, how does the Potency read?
The Potency was 1.54 µM (active).

Which “activity, positive = activation” value does the source give for `Cc1cnc(N2CCC(C(N)=O)CC2)nc1-c1cccc(N(C)C)c1` here?
Its value is 7.67% (inactive).

For `CN(C)c1cccc(-c2cnc(N3CCC(c4ncc[nH]4)CC3)s2)c1`, which Potency is on record?
The Potency was 3.45 µM (active).

With `NC(=O)N1CCN(c2nc(-c3ccc(Br)cc3)cs2)CC1` as the molecule, how does the Potency read?
Its Potency is 13.7 µM (active).

Which Potency does the source give for `NC(=O)C1CCN(c2cc(-c3ccc4c(c3)OCCCO4)ncn2)CC1` here?
The Potency was 6.14 µM (active).

With `CC(C)Oc1cccc(-c2ccnc(N3CCC(C(N)=O)CC3)n2)c1` as the molecule, how does the Potency read?
Its Potency is 0.154 µM (active).

For `Cc1cccc(-c2csc(N3CCC(C(N)=O)CC3)n2)c1`, which Potency is on record?
Its Potency is 15.4 µM (active).

With `CC(C)Oc1cccc(-c2cnc(N3CCC(C(N)=O)CC3)s2)c1` as the molecule, how does the Potency read?
The Potency was 0.0688 µM (active).

With `NC(=O)C1CCN(c2ncc(-c3ccc(Cl)cc3)s2)CC1` as the molecule, how does the Potency read?
The Potency was 0.137 µM (active).

For `NC(=O)C1CCN(c2nccc(-c3ccc4c(c3)OCCCO4)n2)CC1`, which Potency is on record?
Its Potency is 1.54 µM (active).

With `COc1ccc(-c2cnc(N3CCC(C(N)=O)CC3)s2)cc1OC` as the molecule, how does the Potency read?
Its Potency is 7.72 µM (active).

For `CS(=O)(=O)N1CCN(c2nc(-c3ccc(Br)cc3)cs2)CC1`, which “activity, positive = activation” value is on record?
The value was -26.1% (inactive).

With `COc1cccc(-c2csc(N3CCC(C(N)=O)CC3)n2)c1` as the molecule, how does the Potency read?
The Potency was 1.09 µM (active).

Which Potency does the source give for `O=C(O)C1CCN(c2nc(-c3ccc(Br)cc3)cs2)CC1` here?
Its Potency is 2.44 µM (active).

For `O=C(NCCCCc1ccccc1)C1CCN(c2nc(-c3ccc(Br)cc3)cs2)CC1`, which “activity, positive = activation” value is on record?
Its value is 4.35% (inactive).

Which Potency does the source give for `NC(=O)C1CCN(c2nc(-c3ccccc3)cs2)CC1` here?
Its Potency is 3.07 µM (active).

With `CN(C)c1cccc(-c2nnc(N3CCC(C(N)=O)CC3)s2)c1` as the molecule, how does the Potency read?
Its Potency is 0.218 µM (active).

For `NC(=O)C1CCN(c2nc(-c3ccc(Oc4ccccc4)cc3)cs2)CC1`, which Potency is on record?
The Potency was 4.34 µM (active).

With `NC(=O)C1CCN(c2ncnc(-c3ccc4c(c3)OCCCO4)n2)CC1` as the molecule, how does the Potency read?
The Potency was 2.44 µM (active).

With `NC(=O)C1CCN(c2nnc(-c3ccc4c(c3)OCCCO4)s2)CC1` as the molecule, how does the Potency read?
The Potency was 0.0972 µM (active).

For `NC(=O)C1CCN(c2nc(-c3ccc4c(c3)OCCCO4)cs2)CC1`, which Potency is on record?
The Potency was 0.487 µM (active).

With `COc1ccccc1-c1csc(N2CCC(C(N)=O)CC2)n1` as the molecule, how does the “activity, positive = activation” value read?
The value was -17.9% (inactive).

For `CC(=O)NC1CCN(c2nc(-c3ccc(Br)cc3)cs2)CC1`, which “activity, positive = activation” value is on record?
Its value is -49.7% (inactive).

With `O=C(Nc1ccccc1)C1CCN(c2ncc(-c3ccc4c(c3)OCCCO4)s2)CC1` as the molecule, how does the Potency read?
The Potency was 0.0487 µM (active).

With `CC(C)(C)OC(=O)NC1CCN(c2nc(-c3ccc(Br)cc3)cs2)CC1` as the molecule, how does the “activity, positive = activation” value read?
The value was -21.7% (inactive).

With `NC(=O)C1CCN(c2nccc(-c3ccc(Br)cc3)n2)CC1` as the molecule, how does the Potency read?
Its Potency is 0.244 µM (active).

For `CN(C)c1cccc(-c2nccc(N3CCC(C(N)=O)CC3)n2)c1`, which Potency is on record?
The Potency was 12.2 µM (active).

For `CCOC(=O)C1CCN(c2ncc(-c3ccc4c(c3)OCCCO4)s2)CC1`, which Potency is on record?
Its Potency is 0.0274 µM (active).

With `O=C(NCc1ccccc1)C1CCN(c2nc(-c3ccc(Br)cc3)cs2)CC1` as the molecule, how does the “activity, positive = activation” value read?
The value was -4.76% (inactive).

With `NC(=O)C1CCN(c2nc(-c3ccc(OC(F)(F)F)cc3)cs2)CC1` as the molecule, how does the Potency read?
Its Potency is 3.07 µM (active).

With `O=C(c1ccco1)N1CCN(c2nc(-c3ccc(Br)cc3)cs2)CC1` as the molecule, how does the “activity, positive = activation” value read?
Its value is -35.5% (inactive).

Which Potency does the source give for `CSc1ccc(-c2cnc(N3CCC(C(N)=O)CC3)s2)cc1` here?
The Potency was 0.031 µM (active).

For `CS(=O)(=O)c1ccc(-c2csc(N3CCC(C(N)=O)CC3)n2)cc1`, which “activity, positive = activation” value is on record?
Its value is -5% (inactive).

For `Cc1ccc(-c2cnc(N3CCC(C(N)=O)CC3)s2)cc1`, which Potency is on record?
Its Potency is 0.0688 µM (active).

With `Brc1ccc(-c2csc(N3CCC(c4nn[nH]n4)CC3)n2)cc1` as the molecule, how does the Potency read?
Its Potency is 17.3 µM (active).

With `CC(C)Oc1cccc(-c2csc(N3CCC(C(N)=O)CC3)n2)c1` as the molecule, how does the Potency read?
Its Potency is 0.688 µM (active).

With `NC(=O)C1CCN(c2ncc(-c3cccc(N4CCCCC4)c3)s2)CC1` as the molecule, how does the Potency read?
Its Potency is 1.09 µM (active).

For `CN(C)c1cccc(-c2cc(N3CCC(C(N)=O)CC3)ncn2)c1`, which Potency is on record?
The Potency was 4.87 µM (active).

Which Potency does the source give for `CN(C)c1cccc(-c2ncnc(N3CCC(C(N)=O)CC3)n2)c1` here?
Its Potency is 0.772 µM (active).
